# Compound activity (PubChem)
# Hits are enriched below; roughly 2.4% of the tested compounds scored in any of these assays.
# D2 antagonist = antagonizes the human D2 dopamine receptor; P14416; HEK293 TREx D2 cells, calcium flux, dopamine EC80; inhibition, % at 10 µM; 340,000 compounds, 2% hits; AID 485344; in the data active = inhibition above about 30%; inactive = below that, where a call was filed; note: 0% is about no effect
# Target sequence (P14416 whole entry, looked up): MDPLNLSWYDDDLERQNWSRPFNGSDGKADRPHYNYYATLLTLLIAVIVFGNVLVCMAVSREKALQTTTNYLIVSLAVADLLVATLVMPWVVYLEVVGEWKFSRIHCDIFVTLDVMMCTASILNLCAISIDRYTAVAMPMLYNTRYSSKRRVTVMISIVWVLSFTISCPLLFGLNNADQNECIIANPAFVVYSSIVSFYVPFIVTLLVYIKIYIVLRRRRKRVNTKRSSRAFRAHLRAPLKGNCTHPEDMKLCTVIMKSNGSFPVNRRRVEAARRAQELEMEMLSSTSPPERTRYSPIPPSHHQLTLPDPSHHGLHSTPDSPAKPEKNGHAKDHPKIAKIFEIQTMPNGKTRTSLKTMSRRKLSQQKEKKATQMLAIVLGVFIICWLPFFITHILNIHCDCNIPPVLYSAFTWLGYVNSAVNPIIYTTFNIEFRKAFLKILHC
#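 Inhibition of EC80 dopamine-driven calcium flux, recorded kinetically, defines activity here; cells are a tetracycline-induced HEK293 T-REx line expressing force-coupled D2.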
# D2 PAM-1 = positive allosteric modulators of human D2 dopamine receptor; P14416; HEK293 T-REx D2, calcium flux, EC20 dopamine potentiation; potentiation, % at 10 µM; 340,000 compounds, 0.34% hits; AID 485347;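 active = potentiation over 3 SD above the plate norm, cut at about 30% in these data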; note: 0% is about no effect
#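 Tetracycline-induced HEK293 T-REx cells force-coupled to calcium signalling expressed D2; compounds were pin-added after a 10 s baseline, read kinetically 180 s, then an EC20 dopamine challenge followed with a further 180 s calcium read.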
# D2 ag-1 = human D2 receptor agonism in beta-arrestin assay | P14416 | DiscoveRx PathHunter D2 beta-arrestin, luminescence, 90 min; 100% = 57 uM dopamine signal | activation, % (no concentration beside the values) | 360,000 compounds, 0.084% hits | AID 624465; in the data active = activation above about 40%
#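 Agonist mode: compounds alone added to overnight-plated D2 PathHunter cells for 90 min at 37 C, with 57 uM final dopamine (EC100) defining full response. Beta-arrestin recruitment detected by chemiluminescent reagent, read after 1 h at ambient temperature.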
# D2 ag-2 = agonists of human D2 dopamine receptor; P14416; HEK293 T-REx D2 cells, calcium flux agonist mode; activation, % at 2 µM; 340,000 compounds, 0.53% hits; AID 485358;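 active = activation over 3 SD above normal in the single-dose calcium agonist read, cut at about 30% in these data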; note: 0% is about no effect
#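 HEK293 Trex D2 cells, tetracycline-induced, o/n 30 C 5% CO2; no-wash Ca dye, RT 30–90 min; 10-cycle baseline, 23 nl cpd added, kinetic Ca read 180 s; agonist hits = positive Ca response.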
# D2 PAM-2 = positive allosteric modulators of human D2 dopamine receptor; DiscoveRx D2 beta-arrestin cells, luminescence, 90 min; 100% = 57 uM dopamine signal; potentiation, % (concentration not given with the values); 360,000 compounds, 0.23% hits; AID 624464; in the data active = potentiation above about 50%
#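 D2 cells co-treated with compound plus 50 nM dopamine (EC20) for 90 min at 37 deg C to detect potentiation. Beta-arrestin recruitment was read as enzyme-fragment luminescence after 1 h at ambient temperature. Full response was set by 57 uM dopamine.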
# Active calls of the source: *; . = not tested or not shown.
SMILES,D2 antagonist,D2 PAM-1,D2 ag-1,D2 ag-2,D2 PAM-2
O=C(CCCN1C(=O)c2cccnc2Oc2ccc(Cl)cc21)NCc1ccccc1F,.,5,.,-1,.
COc1ccc(C(=O)NCc2ccc3c(c2)CCN3C(C)=O)cc1OC,.,-1,.,0,.
CCOC(=O)c1cc2n(c1/N=C/N(C)C)-c1ccccc1C2=O,15,4,-4,36*,-4
CCn1cc(C(=O)O)c(=O)c2cc(F)c(N/N=C/c3ccccc3[N+](=O)[O-])cc21,30*,-21,1,7,-2
CCN1C(=O)OC2(CCCCC2)C1(C)O (stereo unspecified),7,41*,.,0,.
O=C(CSc1nnc(-c2ccccc2)c(-c2ccccc2)n1)NCc1ccco1,40*,7,-3,0,-3
Cc1cccnc1NC(=O)CSc1nnc(Cc2ccccc2)o1,44*,-4,-1,0,-5
Cc1ccc(NS(=O)(=O)c2ccc3c(c2)CCC(=O)N3)cc1,65*,-25,3,1,-2
Cc1ccc(-c2nc(CS(=O)CC(=O)NCCN3CCCC3)c(C)o2)cc1 (stereo unspecified),-5,-7,-5,-1,-4
COc1ccc(C(=O)OCC(=O)c2ccc(C3CCCCC3)cc2)cc1,9,1,1,1,1
O=C(O)c1cccc(-c2csc(C(O)c3ccccc3)n2)c1 (stereo unspecified),.,.,-4,.,-6
CN1CCN(C(c2cccs2)c2nnnn2Cc2ccc(F)cc2)CC1 (stereo unspecified),42*,8,-3,0,0
CC(C)OC(=O)c1c(NC(=O)c2cc3nc(-c4ccccc4)cc(C(F)(F)F)n3n2)sc2c1CCCC2,.,12,.,1,.
COc1cccc(NC(=O)c2cnc(NS(=O)(=O)c3ccccc3)nc2)c1,.,.,-2,.,2
CCOC(=O)C1C(=O)NC(c2ccccc2)=NC1c1cccc(Br)c1 (stereo unspecified),55*,8,-1,0,-2
CC(=O)c1ccc(S(=O)(=O)Nc2ccc(-c3ccc(N4CCCCC4)nn3)cc2)cc1,.,-2,.,1,.
Cc1ccc(-n2ncc3c2CC(C)(C)CC3NC(=O)CN2CCCC2=O)cc1 (stereo unspecified),9,-8,-1,0,7
Cc1cc(NC(=O)c2ccccc2F)nc2c1c(=O)oc1ccccc12,-4,42*,0,0,-7
CCOC(=O)C1CCN(C(=O)Cn2nc(C)n3nc(-c4ccc(CC)cc4)cc3c2=O)CC1,.,6,-4,.,-9
O=C(O)c1n[nH]c2c1CCCCC2,21,3,1,1,17
COc1ccc(N(Cc2cc3cc(OC)ccc3[nH]c2=O)S(=O)(=O)c2ccc(NC(C)=O)cc2)cc1,-7,-20,2,0,50*
COc1ccccc1NC(=O)Nc1nc(CC(=O)Nc2cccc(F)c2)cs1,-20,19,7,-1,-13
CCOc1ccc(C2CC(c3c(O)n(C4CCCCC4)c(=O)[nH]c3=O)=Nc3ccccc3S2)cc1 (stereo unspecified),.,0,.,0,.
Cc1ccccc1CN(C)CC(=O)Nc1ccccc1Oc1ccccc1,43*,15,-9,3,-8
COc1cccc(/C=N/NC(=O)CN2CC(c3ccccc3)CC2=O)c1OC (stereo unspecified),38*,-28,-6,-1,-15
SMILES,D2 antagonist,D2 PAM-1,D2 ag-1,D2 ag-2,D2 PAM-2
Cc1ccc(C(=O)Nc2ccc(Br)cc2)cc1S(=O)(=O)N1CCOCC1,.,-6,.,1,.
O=C1Cc2cc(S(=O)(=O)Nc3ccc(N4CCOCC4)cc3)ccc2N1,.,.,5,.,-5
CCc1cccc(CC)c1NC(=O)c1ccccc1,21,5,-4,-1,-3
CCNC(=S)N(CCc1c(C)[nH]c2ccc(Cl)cc12)Cc1cccnc1,3,-4,3,18,-10
O/N=C1/CCc2nonc2/C1=N/O,39*,1,10,0,-12
Cc1nn(-c2ccccc2)c(C)c1C(=O)OCC(=O)N(C)C1CCS(=O)(=O)C1 (stereo unspecified),38*,0,-1,1,-2
O=C(NCc1ccccc1F)c1ccc2ccccc2n1,-11,34*,-1,13,-6
COc1cc(OC)cc(C(=O)NC(C(=O)Nc2ccc(N3CCOCC3)cc2)C(C)C)c1 (stereo unspecified),2,-5,1,0,-21
O=C(CN1CCN(c2ccccn2)CC1)Nc1ccccc1,31*,8,6,1,-11
